Results on seven molecules are retold here after paper PMC5540273 (PLoS ONE, 2017).

Some test systems named below: PIK3CD; PIK3CG; PIKFYVE; PIM1; PIM2; PIM3; PIP5K1A; PIP5K1C; PIP5K2B; PKMYT1; PKN1; PKN2; PLK1; PLK2; PLK3; PLK4.
Conditions in all cases: concentration: 1 μM, replicates: in singlicate; n = 1
For the next assay, the system named is T1, PIK4CB.
T1 construct: gene PI4KB

A further assay relates to T2, PIP5K2C.
T2 construct: gene PIP4K2C

A further assay relates to T3, PKAC-alpha.
T3 construct: gene PRKACA

The next assay has as its system T4, PKAC-beta.
T4 construct: gene PRKACB
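Further: KINOMEscan kinase panel screen.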

Regarding `FC(F)(F)c1cc(Nc2nccc(-c3c(-c4ccc(Cl)cc4)nn4ncccc34)n2)ccc1Cl` [GW829351], the “%Inh” value with PIK3CD stood at 0%; in the assay on PIK3CG it was 0%; in the assay with PIK4CB, 0%; with PIKFYVE, 16%; in the assay with PIM1, 0%; in the assay on PIM2 it was 0%. The “%Inh” value was determined as 0% with PIM3; 10% with PIP5K1A; 0% in the assay with PIP5K1C; 0% with PIP5K2B; 0% with PIP5K2C; 0% in the assay with PKAC-alpha. For the same molecule, the “%Inh” value in the assay on PKAC-beta, in the assay on PKMYT1, in the assay with PKN1, in the assay with PKN2, with PLK1 and in the assay on PLK2 was 0% throughout. In addition, the results for the “%Inh” value in the assay with PLK3 and with PLK4 were 3% and 7%, respectively.
`Nc1nc(-c2ccc3c(N)n[nH]c3c2)cc(N2CCC[C@@H](C(=O)Nc3ccccc3)C2)n1.O=C(O)C(F)(F)F.O=C(O)C(F)(F)F` [GSK2288359]: the “%Inh” value in the assay with PIK3CD is listed as 31%; in the assay on PIK3CG, 13%; with PIK4CB, 6%; in the assay on PIKFYVE, 4%; with PIM1, 20%; with PIM2 it was 0%. Moreover, the “%Inh” value in the assay on PIM3 was 5%; with PIP5K1A, 0%; in the assay on PIP5K1C it was 30%; in the assay on PIP5K2B, 8%; with PIP5K2C, 31%; with PKAC-alpha, 14%. Moreover, the “%Inh” value stood at 22% in the assay on PKAC-beta; 0% in the assay on PKMYT1; 17% in the assay on PKN1; 0% in the assay with PKN2; 3% in the assay on PLK1; 0% in the assay with PLK2. Also, the “%Inh” value in the assay with PLK3 turned out to be 3%; in the assay with PLK4, 16%.
With `O=C(Nc1ccccc1F)NC1CCN(c2ccnc(Nc3ccc(F)cc3)n2)C1` (centres unmarked) [GSK1379722], the “%Inh” value stood at 0% in the assay on PIK3CD; 0% in the assay on PIK3CG; 100% in the assay with PIK4CB; 0% in the assay with PIKFYVE; 0% in the assay on PIM1; 0% in the assay on PIM2. In addition, the “%Inh” value in the assay with PIM3 stood at 0%; with PIP5K1A, 0%; in the assay on PIP5K1C, 45%; in the assay with PIP5K2B, 14%; in the assay with PIP5K2C, 18%; with PKAC-alpha, 0%. In addition, the “%Inh” value came out at 0% in the assay on PKAC-beta; 4% in the assay with PKMYT1; 0% in the assay on PKN1; 0% with PKN2; 0% with PLK1; 0% with PLK2. Also, the “%Inh” value with PLK3 and with PLK4 was 0% in each case.
For `CCCc1ccc(S(=O)(=O)NC2CCN(c3ccnc(Nc4ccc(OC)cc4)n3)C2)cc1` (centres unmarked) [GSK1379737], the “%Inh” value in the assay on PIK3CD, in the assay on PIK3CG, with PIK4CB, in the assay on PIKFYVE, in the assay on PIM1 and in the assay with PIM2 was 0% each time. In addition, the “%Inh” value was determined as 0% with PIM3; 52% with PIP5K1A; 56% in the assay on PIP5K1C; 22% in the assay with PIP5K2B; 66% in the assay on PIP5K2C; 0% with PKAC-alpha. Further, the “%Inh” value in the assay with PKAC-beta came to 0%; in the assay with PKMYT1, 0%; with PKN1, 0%; in the assay with PKN2, 0%; with PLK1, 1%; with PLK2, 0%. Besides, the “%Inh” value with PLK3 and with PLK4 was 0% each time.
On to `CCc1nc(-c2cccc(N(C)S(=O)(=O)c3ccccc3)c2)c(-c2ccnc(Nc3ccc(N4CCN(C(C)=O)CC4)nc3)n2)s1` [GSK1645895], for which the “%Inh” value with PIK3CD was found to be 0%; with PIK3CG, 4%; with PIK4CB, 10%; in the assay on PIKFYVE, 0%; with PIM1, 17%; in the assay on PIM2 it was 0%. Also, the “%Inh” value is listed as 11% in the assay on PIM3; 0% in the assay on PIP5K1A; 0% in the assay with PIP5K1C; 0% in the assay with PIP5K2B; 63% with PIP5K2C; 0% with PKAC-alpha. The “%Inh” value in the assay with PKAC-beta was found to be 0%; in the assay with PKMYT1 it was 1%; with PKN1, 34%; in the assay with PKN2, 0%; in the assay on PLK1 it was 7%; in the assay with PLK2 it was 0%. Also, the “%Inh” value was determined as 0% in the assay on PLK3 and 8% in the assay on PLK4.
Turning to `Cn1cc(-c2ccc3c(c2)CCN3C(=O)Cc2cccc(C(F)(F)F)c2)c2c(N)ncnc21` [GSK2606414], the “%Inh” value with PIK3CD was 0%; with PIK3CG, 0%; with PIK4CB it was 6%; in the assay with PIKFYVE it was 0%; in the assay with PIM1, 0%; with PIM2, 0%. Moreover, the “%Inh” value in the assay on PIM3 came to 0%; with PIP5K1A, 0%; in the assay with PIP5K1C, 0%; with PIP5K2B, 0%; in the assay on PIP5K2C it was 0%; with PKAC-alpha, 4%. Further, the “%Inh” value in the assay on PKAC-beta came out at 6%; in the assay with PKMYT1, 5%; with PKN1 it was 37%; with PKN2, 0%; in the assay with PLK1 it was 0%; in the assay with PLK2, 0%. Also, the “%Inh” value turned out to be 0% in the assay on PLK3 and 15% in the assay on PLK4.
In the case of `CN1CCC(n2cnc(-c3ccc(F)cc3)c2-c2ccnc(NC3CCNCC3)n2)CC1` [SB-229482], the “%Inh” value is listed as 0% in the assay on PIK3CD; 34% in the assay with PIK3CG; 31% in the assay with PIK4CB; 40% in the assay with PIKFYVE; 1% in the assay on PIM1; 0% in the assay on PIM2. The “%Inh” value with PIM3 was determined as 2%; in the assay on PIP5K1A, 0%; in the assay with PIP5K1C, 0%; in the assay with PIP5K2B, 0%; in the assay on PIP5K2C it was 95.2%; in the assay with PKAC-alpha it was 0%. Further, the “%Inh” value in the assay with PKAC-beta stood at 13%; in the assay on PKMYT1, 0%; in the assay with PKN1, 0%; with PKN2 it was 25%; in the assay on PLK1, 11%; in the assay with PLK2 it was 0%. Moreover, the “%Inh” value was found to be 0% with PLK3 and 20% in the assay with PLK4.
